Results on twelve molecules are retold here after PubChem BioAssay (NCI).

Test systems include SK-MEL-2 melanoma; EKVX NSCLC; SN12C renal; UO-31 renal; TK-10 renal; CAKI-1 renal; A498 renal; CCRF-CEM leukemia; MOLT-4 leukemia; ACHN renal.
What all share (assay): NCI-60 one-dose screen, 48 h (100 = growth as untreated, 0 = no growth, -100 = all killed)
Conditions in all cases: 10 µM unless noted

SMILES strings stand for the structures. Several values for one entry are separate records, joined by “and”; a condition that tells them apart may be missing. Equal values may be shown once. About 83,000 compounds went through this panel and 20% of them were active in at least one assay; those are over-represented in the sample as a whole.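 How to read the values: 0–100, growth inhibition (40 = 60% inhibited); 0, no net growth; -100 to 0, cell death (-40 = 40% of starting cells died; -100 = all dead).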 Activity calls are given as the source filed them. Rule for the calls: active = growth percent below 10; inactive = the rest.

On to `CC1NC(C)c2ccc3ccccc3c2O1` (stereo not drawn), for which the growth in the experiment with SK-MEL-2 melanoma is 100% (inactive); in the experiment with EKVX NSCLC it was 123% (inactive); with SN12C renal, 99.1% (inactive); in the experiment on UO-31 renal it was 69.4% (inactive); in the experiment with TK-10 renal, 110% (inactive); with CAKI-1 renal, 96.7% (inactive). Besides, the growth in the experiment with A498 renal is 84.8% (inactive); with CCRF-CEM leukemia it was 97.9% (inactive); in the experiment with MOLT-4 leukemia, 105% (inactive).
`CNc1ccc(Cl)cc1S(=O)(=O)c1ccccc1[N+](=O)[O-]`: the growth in the experiment with SK-MEL-2 melanoma is 103% (inactive) and 85.6% (inactive); in the experiment with EKVX NSCLC, 103% (inactive) and 94.5% (inactive); with SN12C renal, 89.8% (inactive) and 98.3% (inactive); with UO-31 renal, 91.8% (inactive) and 92.6% (inactive); in the experiment on TK-10 renal, 99.7% (inactive) and 95% (inactive); with ACHN renal, 107% (inactive) and 97.9% (inactive). In addition, the growth is 118% (inactive) with A498 renal; 84.9% (inactive) and 93.3% (inactive) in the experiment with CCRF-CEM leukemia; 85.6% (inactive) and 103% (inactive) in the experiment on MOLT-4 leukemia.
In the case of `Nc1nc(-c2ccccn2)cc(-c2cc(-c3ccccn3)nc(N)n2)n1`, the growth in the experiment on SK-MEL-2 melanoma is 112% (inactive); in the experiment on EKVX NSCLC, 102% (inactive); in the experiment on SN12C renal, 108% (inactive); in the experiment with UO-31 renal, 91.1% (inactive); with TK-10 renal it was 107% (inactive); with ACHN renal it was 110% (inactive). Also, the growth in the experiment with A498 renal was 156% (inactive); in the experiment on CCRF-CEM leukemia, 101% (inactive); in the experiment on MOLT-4 leukemia it was 106% (inactive).
As for `COc1ccc(CCO)cc1`, the growth in the experiment on SK-MEL-2 melanoma was 91.7% (inactive); in the experiment on EKVX NSCLC it was 107% (inactive); in the experiment on SN12C renal, 100% (inactive); in the experiment with UO-31 renal, 96.9% (inactive); in the experiment on TK-10 renal it was 96.3% (inactive); in the experiment with CAKI-1 renal, 102% (inactive). Besides, the figures for the growth with A498 renal, in the experiment on CCRF-CEM leukemia and in the experiment with MOLT-4 leukemia were 97.2% (inactive), 101% (inactive) and 60.7% (inactive), respectively.
On to `C(#CCN1CCOCC1)CCCN1CCOCC1`, for which the growth with SK-MEL-2 melanoma is 108% (inactive) and 117% (inactive); with EKVX NSCLC it was 104% (inactive) and 83.1% (inactive); with SN12C renal it was 102% (inactive); in the experiment with UO-31 renal it was 97.6% (inactive) and 89.6% (inactive); with TK-10 renal, 109% (inactive) and 86.2% (inactive); with ACHN renal, 101% (inactive) and 98.3% (inactive). The growth with A498 renal is 87.1% (inactive) and 104% (inactive); in the experiment on CCRF-CEM leukemia, 107% (inactive); in the experiment with MOLT-4 leukemia, 109% (inactive) and 113% (inactive).
Consider `CCNC1=CC(=O)c2ncccc2C1=O`, for which the growth is 26.9% (inactive) in the experiment with SK-MEL-2 melanoma; 72.6% (inactive) with EKVX NSCLC; -32.2% (active) in the experiment with SN12C renal; 48.4% (inactive) in the experiment on UO-31 renal; 83.6% (inactive) in the experiment on TK-10 renal; 55.8% (inactive) with CAKI-1 renal. In addition, the growth with A498 renal was 80.8% (inactive); in the experiment with CCRF-CEM leukemia, 76.7% (inactive); in the experiment on MOLT-4 leukemia, 52.6% (inactive).
Consider `CC(C)(C)OC(=O)NCCc1ccc(N)cc1`, for which the growth in the experiment on SK-MEL-2 melanoma was 86.1% (inactive); in the experiment on EKVX NSCLC, 101% (inactive); in the experiment on SN12C renal it was 91.8% (inactive); with UO-31 renal, 72% (inactive); with TK-10 renal it was 92.7% (inactive); in the experiment on CAKI-1 renal, 98.2% (inactive). Moreover, the growth with A498 renal is 92.5% (inactive); with CCRF-CEM leukemia, 85.5% (inactive); in the experiment on MOLT-4 leukemia, 92.8% (inactive).
For the molecule `CC(=O)Oc1ccc(C(c2ccc(OC(C)=O)cc2)c2ccccn2)cc1`, the growth with SK-MEL-2 melanoma was 107% (inactive) and 94.3% (inactive); in the experiment with EKVX NSCLC it was 82.5% (inactive) and 87.8% (inactive); with SN12C renal it was 29.3% (inactive) and 30.9% (inactive); in the experiment on UO-31 renal, 74.3% (inactive) and 89.2% (inactive); with TK-10 renal it was 77.1% (inactive) and 86.1% (inactive); in the experiment with CAKI-1 renal, 100% (inactive) and 117% (inactive). Besides, the growth in the experiment with A498 renal was 91.1% (inactive); with CCRF-CEM leukemia, 98.8% (inactive) and 90.9% (inactive); with MOLT-4 leukemia, 93.3% (inactive) and 103% (inactive).
In the case of `CCOC(=O)C1=C(C)NC(C)=C(C(=O)OCC)C1`, the growth in the experiment with SK-MEL-2 melanoma is 109% (inactive) and 110% (inactive); in the experiment on EKVX NSCLC, 109% (inactive); with SN12C renal, 94.7% (inactive) and 109% (inactive); in the experiment with UO-31 renal, 98.9% (inactive) and 90.4% (inactive); in the experiment on TK-10 renal, 107% (inactive) and 101% (inactive); in the experiment on CAKI-1 renal, 113% (inactive) and 97.6% (inactive). The growth was 112% (inactive) with A498 renal; 86.9% (inactive) and 56% (inactive) with CCRF-CEM leukemia; 134% (inactive) and 101% (inactive) with MOLT-4 leukemia.
With `COc1ccc(S(=O)(=O)c2ccc(F)cc2)cc1`, the growth was 99% (inactive) with SK-MEL-2 melanoma; 122% (inactive) with EKVX NSCLC; 97.8% (inactive) with SN12C renal; 83.8% (inactive) with UO-31 renal; 95.4% (inactive) in the experiment with TK-10 renal; 108% (inactive) in the experiment with CAKI-1 renal. Besides, the growth in the experiment with A498 renal was 108% (inactive); in the experiment with CCRF-CEM leukemia, 84.6% (inactive); in the experiment with MOLT-4 leukemia, 92.3% (inactive).
In the case of `O=c1[nH]c(=S)[nH]n1C(=S)n1[nH]c(=S)[nH]c1=O`, the growth was 106% (inactive) with SK-MEL-2 melanoma; 105% (inactive) with EKVX NSCLC; 101% (inactive) with SN12C renal; 106% (inactive) with TK-10 renal; 99.3% (inactive) with ACHN renal; 94.8% (inactive) in the experiment with CAKI-1 renal. Also, the growth was 109% (inactive) in the experiment with A498 renal, 93.6% (inactive) with CCRF-CEM leukemia and 112% (inactive) with MOLT-4 leukemia.
`Nc1ccccc1SC(CC(=O)c1ccccc1)c1cccc([N+](=O)[O-])c1` (stereo not drawn): the growth was 113% (inactive) and 81.9% (inactive) in the experiment on SK-MEL-2 melanoma; 96.5% (inactive) in the experiment on EKVX NSCLC; 87.7% (inactive) and 88.8% (inactive) in the experiment with SN12C renal; 131% (inactive) and 113% (inactive) with TK-10 renal; 90.1% (inactive) and 90.7% (inactive) with ACHN renal; 70.9% (inactive) and 95.2% (inactive) in the experiment with CAKI-1 renal. Further, the growth in the experiment with A498 renal was 91.5% (inactive) and 104% (inactive); in the experiment on CCRF-CEM leukemia it was 53.3% (inactive) and 34.9% (inactive); in the experiment with MOLT-4 leukemia, 87.6% (inactive) and 55% (inactive).
